TSHR agonist – qHTS Assay for Agonists of the Thyroid Stimulating Hormone Receptor. Thyrotropin receptor (Homo sapiens), P16473. HEK293-CNG-TSHR cells (CNG channel as cAMP sensor), membrane potential dye, cAMP. Potency, µM (titrated, usually from 57.1 µM), usual class: activators. 73,000 tested, 0.48% active; active = well fitted activation curve with a large enough effect in the main read-out, with a control signal flat, not every such curve was filed as active; inconclusive = small, poorly fitted or top-dose-only effect, or a change in a side signal; inactive = no such curve, though single readings can be large or run the other way; reference of the percent scale not stated here;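 note: the control signal comes from parental cells without the receptor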
Target sequence (P16473 whole entry, looked up): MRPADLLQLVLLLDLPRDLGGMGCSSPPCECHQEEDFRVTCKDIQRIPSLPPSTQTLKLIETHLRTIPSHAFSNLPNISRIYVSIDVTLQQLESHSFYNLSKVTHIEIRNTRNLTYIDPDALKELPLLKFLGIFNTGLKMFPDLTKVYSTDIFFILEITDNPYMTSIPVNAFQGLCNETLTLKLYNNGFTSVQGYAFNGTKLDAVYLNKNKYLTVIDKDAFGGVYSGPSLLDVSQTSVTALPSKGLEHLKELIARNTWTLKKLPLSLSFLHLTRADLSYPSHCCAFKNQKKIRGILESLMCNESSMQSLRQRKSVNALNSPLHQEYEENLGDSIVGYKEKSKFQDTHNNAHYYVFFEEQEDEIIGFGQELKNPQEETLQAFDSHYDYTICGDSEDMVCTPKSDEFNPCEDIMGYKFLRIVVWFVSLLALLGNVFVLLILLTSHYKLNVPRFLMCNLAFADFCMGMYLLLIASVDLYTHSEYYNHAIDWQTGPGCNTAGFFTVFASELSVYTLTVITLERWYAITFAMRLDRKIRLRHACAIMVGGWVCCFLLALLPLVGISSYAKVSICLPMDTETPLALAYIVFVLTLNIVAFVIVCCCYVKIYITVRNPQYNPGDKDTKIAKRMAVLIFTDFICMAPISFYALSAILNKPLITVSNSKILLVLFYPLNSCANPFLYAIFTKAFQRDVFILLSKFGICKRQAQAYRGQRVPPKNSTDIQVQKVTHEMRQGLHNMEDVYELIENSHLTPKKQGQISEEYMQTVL
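cAMP rise detected as CNG-channel membrane depolarization by fluorescent dye (emission 590 nm), 30 min after compound, following 60 min dye loading containing 100 uM RO 20-1724 at room temperature. Cells: TSHR/CNG HEK 293, with parental CNG HEK 293 as control.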
TsaE inh – qHTS Assay for Inhibitors of YjeE; tRNA threonylcarbamoyladenosine biosynthesis protein TsaE (Escherichia coli (strain …; purified YjeE enzyme, qHTS inhibition assay; Potency, µM; 71,000 tested, 0.05% active; AID 605, 2007
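Purified YjeE (10 uM) with BODIPY Texas Red-labeled ADP probe (2 uM); compounds pin-transferred, 15 min at room temperature. Binding inhibition read as decreased fluorescence polarization; ADP titration as control.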
BRCT PPI green – qHTS Assay for Inhibitors of BRCT-Phosphoprotein Interaction (Green Fluorophore); AID 875, 2007; 75,000 tested, 0.05% active; Potency, µM (top dose mostly 76.9 µM), usual class: inhibitors; BRCA1 BRCT-phosphopeptide binding, green fluorescence polarization; Breast cancer type 1 susceptibility protein (Homo sapiens), P38398
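Fluorescence polarization: His-tagged BRCT (~35 kDa BRCA1 C-terminus, 250 nM) bound to 100 nM fluorescein-labeled phosphorylated 10-aa BACH1 peptide, pH 7.3 phosphate buffer with DTT and Tween 20. Compounds incubated 12 min at room temperature; inhibition read as lowered polarization.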
HEK293 cAMP ctrl – qHTS Assay for Agonists of the Thyroid Stimulating Hormone Receptor: Activators of Intracellular cAMP Concentrations in Parental HEK 293. 73,000 tested, 2.5% active. Potency, µM (highest dose often 57.1 µM), usual class: activators. parental HEK293 CNG cAMP sensor, membrane potential fluorescence. AID 938, 2007; note: nearly all actives have a fitted effect of over 55% in size
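Parental HEK 293 cells stably expressing a cAMP-gated CNG channel were loaded with membrane potential dye containing 100 uM RO 20-1724 for 60 min. Compound added for 30 min; depolarization read as fluorescence intensity at 590 nm.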
BRCT inh red – qHTS Assay for Inhibitors of BRCT-Phosphoprotein Interaction (Red Fluorophore) | BRCT-phosphopeptide binding, red fluorescence polarization | Potency, µM (series often up to 76.9 µM), hits mostly inhibitors | 75,000 tested, 0.03% active | AID 892, 2007
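Rhodamine-labelled pBACH1 10-mer (100 nM) bound to BRCT domain (100 nM) at pH 7.3; compounds incubated 12 min room temperature, polarization read. Free peptide defines full inhibition; unlabelled decapeptide titrated as control.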
DNA Pol III inh – qHTS Assay for Inhibitors of DNA Polymerase III Holoenzyme System; Potency, µM (top dose mostly 57.1 µM); reconstituted DNA polymerase III holoenzyme replication, biochemical; 71,000 tested, 0.25% active
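Reconstituted *E. coli* holoenzyme (0.35 nM Pol III, 1 nM beta, 154 nM SSB, 2 nM primase) was preincubated with compound for 15 min at RT. Synthesis on 1.4 nM ssM13Gori ran 35 min, then was stopped with PicoGreen/EDTA and read as dsDNA fluorescence.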
Each line names hits and unclear results; the compound was inactive in the other large screens. Most compounds without a hit are left out; they make up all but 3.2% or so of the library. Unless noted, calls come from the whole dose curve; as a rule, active = well fitted curve in the direction sought with a large enough effect; inconclusive = small, poorly fitted or top-dose-only effect, or another doubt; inactive = no such curve, though single readings can be large; an effect the other way counts as inactive or inconclusive.

O=C(CSc1nc2c(cnn2-c2ccc(F)cc2)c(=O)[nH]1)N1CCCc2ccccc21	TSHR agonist inconclusive, HEK293 cAMP ctrl 25µM
Cc1ccc(OCc2nc(C#N)c(NCc3ccc4c(c3)OCO4)o2)cc1	TSHR agonist inconclusive, HEK293 cAMP ctrl 16µM
O=c1c(O)c(-c2ccccc2)oc2ccc3occc3c12	none (no result: TSHR agonist, TsaE inh, HEK293 cAMP ctrl, DNA Pol III inh)
COc1ccc(-c2ccc3c(n2)CCCN3C[C@H](O)CN2CCCc3nc(-c4ccc(Br)cc4)ccc32)cc1	none (no result: TsaE inh, DNA Pol III inh)
C[C@@H]1c2ccccc2Cn2cc3c(c21)C(=O)c1cccc(OP(=O)(O)OCc2ccccc2)c1C3=O	none
COc1ccc([C@@H]2OC[C@]3(COC(C)=O)[C@H](C)C=C(C)[C@@H]2[C@H]3C)cc1	TSHR agonist inconclusive, HEK293 cAMP ctrl inconclusive (no result: BRCT PPI green, BRCT inh red)
COc1cccc(Cn2c(-c3nonc3N)nc3ccccc32)c1	TSHR agonist inconclusive, HEK293 cAMP ctrl 25.1µM
CC(C)CCNC(=O)C1CCN(S(=O)(=O)c2ccc3c(c2)CCC(=O)N3)CC1	TSHR agonist inconclusive, HEK293 cAMP ctrl 6.3µM
O=c1cc(CSc2nnc(COc3ccc(Cl)cc3)o2)c2ccccc2[nH]1	TSHR agonist inconclusive, HEK293 cAMP ctrl 25µM
COc1cccc(-c2cc(C(F)(F)F)n3ncc(C(=O)NCC4CCCO4)c3n2)c1 (configuration not stated)	TSHR agonist inconclusive, HEK293 cAMP ctrl inconclusive
O=C(c1ccccc1)c1ccccc1C(=O)N1CCCC1	none
CCc1ccc2[nH]c(=O)c(CN(Cc3ccccc3OC)Cc3nnnn3Cc3ccco3)cc2c1	TSHR agonist inconclusive, HEK293 cAMP ctrl inconclusive
CCN(CC)C(c1ccc(C)cc1)c1nnnn1C1CCCCC1 (configuration not stated)	TSHR agonist inconclusive, HEK293 cAMP ctrl 16µM
O=C(Nc1ccccc1)N1CC2(CCN(S(=O)(=O)c3ccccc3)CC2)C1	none
N[C@H](CCC(=O)NCS(=O)(=O)O)C(=O)O	none
CCOC(=O)N1CCN(CC(=O)Nc2c(C(=O)OC)[nH]c3ccc(Cl)cc23)CC1	none
Cc1ccc(C2C3CSCC=C3C(C#N)=C(N)C2(C#N)C#N)cc1 (configuration not stated)	TSHR agonist 25.1µM
COc1cccc(NC(=O)CCN2CCN(c3ccccc3F)CC2)c1	TSHR agonist inconclusive, HEK293 cAMP ctrl 25µM (no result: TsaE inh, DNA Pol III inh)
CCN(CC)S(=O)(=O)c1cccc(-c2nnc(SCCOc3ccc(Cl)cc3)o2)c1	TSHR agonist inconclusive, HEK293 cAMP ctrl inconclusive
Nc1nc(=S)c2[nH]cnc2[nH]1	none (no result: TSHR agonist, TsaE inh, HEK293 cAMP ctrl, DNA Pol III inh)
CN1CCCC2(CCN(C(=O)c3cccn3C)CC2)C1	TSHR agonist inconclusive, HEK293 cAMP ctrl inconclusive
Nc1nc(SCC(=O)N2CCCc3ccccc32)[nH]c(=O)c1-c1ccccc1	none (no result: TSHR agonist)
O=c1cnc2cnc(Oc3cccc(Cl)c3)nc2n1CCc1ccccc1	TSHR agonist inconclusive, HEK293 cAMP ctrl inconclusive
CCc1c(O)nc(SCc2ccccc2)n(C(C)CC)c1=O (configuration not stated)	TSHR agonist inconclusive, HEK293 cAMP ctrl 25.1µM
CCOC(=O)N1CCC(n2c(SCC(=O)NCCC3=CCCCC3)nc3ccccc3c2=O)CC1	TSHR agonist inconclusive, HEK293 cAMP ctrl 6.3µM
Cn1cccc1C(=O)N1CCC2(CCCN(c3ncccn3)C2)CC1	none
O=C1C=C[C@@H](O)[C@H]2[C@@H]3C(=O)N(c4cccc(Oc5ccccc5)c4)C(=O)[C@@H]3CC[C@H]12	none (no result: TsaE inh, DNA Pol III inh)
COc1ccccc1CNc1cc(-c2ccccc2C)ncn1	TSHR agonist inconclusive, HEK293 cAMP ctrl 15.8µM
Cc1cc2oc(=O)cc(CN3CCN(Cc4ccccc4)CC3)c2cc1Cl	none
COc1ccccc1-c1nc(N(C)Cc2ccco2)c2ccccc2n1	TSHR agonist inconclusive, HEK293 cAMP ctrl 25µM
NCCC[C@@H](CC(=O)N[C@@H]1CCNC[C@H]1C(=O)N[C@H](CC(=O)N[C@@H](CCC(=O)O)CC(=O)O)Cc1ccccc1)NC(=O)C[C@H](CO)NC(=O)[C@@H]1CCCC[C@H]1N	none (no result: BRCT PPI green, BRCT inh red)
O=C1c2ccccc2C(=O)N1CCCCN(C(=O)c1ccco1)c1ccc(Cl)cc1	TSHR agonist inconclusive, HEK293 cAMP ctrl 25µM
